Legend:
Test in all cases: DAPPL (digital affinity profiling via proximity ligation, sequencing); 10 mM Tris-HCl pH 7.5, 50 mM NaCl, 1 mM DTT, 4% glycerol, room temperature, 30 min; GST-TFs on glutathione beads, 16-mer random dsDNA library, 0.1% formaldehyde crosslink after washing; high values mean tight binding
FEV = biological target: T1, FEV (Homo sapiens, UniProt Q99581 1-238); conditions: protein: recombinant; tags: N-terminal GST; dsDNA, one strand shown
T1 sequence: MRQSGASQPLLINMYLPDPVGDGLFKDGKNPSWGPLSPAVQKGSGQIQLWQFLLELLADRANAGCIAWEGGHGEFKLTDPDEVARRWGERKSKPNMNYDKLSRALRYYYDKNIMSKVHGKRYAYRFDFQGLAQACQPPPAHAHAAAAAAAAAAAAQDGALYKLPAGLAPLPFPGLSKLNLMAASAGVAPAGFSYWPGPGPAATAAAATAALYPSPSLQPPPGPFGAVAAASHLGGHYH
Summary of the method: (§1)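 After expression in yeast as GST fusions, human transcription factors were bound to glutathione beads, DNA-barcoded and mixed with a tag-only sample. The pools were incubated with 200 nmole of a 16-mer random double-stranded DNA library in Tris/NaCl/DTT/glycerol buffer (30 min, room temperature), washed and crosslinked with 0.1% formaldehyde. Proximity ligation with BsaI/T4 ligase ran for 1 h at 37 °C, before PCR amplification and sequencing on an Illumina NextSeq500. Binding signal is a hexamer's read frequency for a factor divided by its frequency for the tag-only sample.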

ETV5 = ETV5 (Homo sapiens, UniProt P41161 1-510); conditions: protein: recombinant; tags: N-terminal GST; dsDNA, one strand shown
Summary of the method: as §1

HSF1 = HSF1 (Homo sapiens, UniProt Q00613 1-529); conditions: protein: recombinant; tags: N-terminal GST; chain copies: 3; dsDNA, one strand shown
Summary of the method: as §1

SPIC = biological target: T2, SPIC (Homo sapiens, UniProt Q8N5J4 1-248); conditions: protein: recombinant; tags: N-terminal GST; dsDNA, one strand shown
T2 sequence: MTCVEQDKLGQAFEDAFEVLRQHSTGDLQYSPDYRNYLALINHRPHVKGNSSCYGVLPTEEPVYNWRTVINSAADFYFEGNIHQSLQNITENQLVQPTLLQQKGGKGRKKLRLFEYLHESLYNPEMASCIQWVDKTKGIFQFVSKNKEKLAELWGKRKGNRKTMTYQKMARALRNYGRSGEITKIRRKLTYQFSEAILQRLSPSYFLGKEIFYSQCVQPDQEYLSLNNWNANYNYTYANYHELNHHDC
Summary of the method: as §1

ELF4 = ELF4 (Homo sapiens, UniProt Q99607 1-663); conditions: protein: recombinant; tags: N-terminal GST; dsDNA, one strand shown
Summary of the method: as §1

ELK4 = biological target: T3, ELK4 (Homo sapiens, UniProt P28324-2 1-405); conditions: protein: recombinant; tags: N-terminal GST; dsDNA, one strand shown
T3 sequence: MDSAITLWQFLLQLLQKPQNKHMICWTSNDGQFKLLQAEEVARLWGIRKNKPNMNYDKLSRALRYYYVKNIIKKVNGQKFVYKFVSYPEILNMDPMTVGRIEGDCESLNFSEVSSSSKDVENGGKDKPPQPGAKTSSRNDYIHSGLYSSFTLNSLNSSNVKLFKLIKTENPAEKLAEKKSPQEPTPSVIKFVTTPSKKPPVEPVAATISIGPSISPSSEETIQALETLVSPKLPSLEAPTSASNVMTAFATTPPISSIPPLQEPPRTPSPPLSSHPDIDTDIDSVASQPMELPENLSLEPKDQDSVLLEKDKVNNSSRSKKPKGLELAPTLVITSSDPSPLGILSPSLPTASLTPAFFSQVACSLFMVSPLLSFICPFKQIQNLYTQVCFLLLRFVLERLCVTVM
Summary of the method: as §1

ETV2 = biological target: T4, ETV2 (Homo sapiens, UniProt O00321 1-342); conditions: protein: recombinant; tags: N-terminal GST; dsDNA, one strand shown
T4 sequence: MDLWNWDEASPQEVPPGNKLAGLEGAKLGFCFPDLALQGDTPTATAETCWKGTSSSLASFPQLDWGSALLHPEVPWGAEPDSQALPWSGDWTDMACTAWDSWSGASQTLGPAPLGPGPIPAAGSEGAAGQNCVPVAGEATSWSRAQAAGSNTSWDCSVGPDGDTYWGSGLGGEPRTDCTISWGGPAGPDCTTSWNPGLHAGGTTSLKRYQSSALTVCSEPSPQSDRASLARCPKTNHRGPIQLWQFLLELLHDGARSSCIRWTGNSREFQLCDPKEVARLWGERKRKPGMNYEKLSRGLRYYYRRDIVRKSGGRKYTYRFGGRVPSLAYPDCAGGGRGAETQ
Summary of the method: as §1

ELF3 = biological target: T5, ELF3 (Homo sapiens, UniProt P78545 1-371); conditions: protein: recombinant; tags: N-terminal GST; dsDNA, one strand shown
T5 sequence: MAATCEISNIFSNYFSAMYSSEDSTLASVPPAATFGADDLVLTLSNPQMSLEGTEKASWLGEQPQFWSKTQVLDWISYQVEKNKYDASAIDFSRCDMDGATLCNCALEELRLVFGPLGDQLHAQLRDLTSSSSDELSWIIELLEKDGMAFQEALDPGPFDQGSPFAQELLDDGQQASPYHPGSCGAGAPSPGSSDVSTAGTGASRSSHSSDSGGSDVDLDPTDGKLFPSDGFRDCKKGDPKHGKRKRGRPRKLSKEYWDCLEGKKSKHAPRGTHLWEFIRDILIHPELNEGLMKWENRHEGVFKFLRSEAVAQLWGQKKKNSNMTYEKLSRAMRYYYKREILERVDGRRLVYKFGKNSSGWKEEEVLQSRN
Summary of the method: as §1

CRX = CRX (Homo sapiens, UniProt O43186 1-299); conditions: protein: recombinant; tags: N-terminal GST; dsDNA, one strand shown
Summary of the method: as §1

ETV1 = ETV1 (Homo sapiens, UniProt P50549 1-477); conditions: protein: recombinant; tags: N-terminal GST; dsDNA, one strand shown
Summary of the method: as §1

Chain of CRX (O43186 whole entry): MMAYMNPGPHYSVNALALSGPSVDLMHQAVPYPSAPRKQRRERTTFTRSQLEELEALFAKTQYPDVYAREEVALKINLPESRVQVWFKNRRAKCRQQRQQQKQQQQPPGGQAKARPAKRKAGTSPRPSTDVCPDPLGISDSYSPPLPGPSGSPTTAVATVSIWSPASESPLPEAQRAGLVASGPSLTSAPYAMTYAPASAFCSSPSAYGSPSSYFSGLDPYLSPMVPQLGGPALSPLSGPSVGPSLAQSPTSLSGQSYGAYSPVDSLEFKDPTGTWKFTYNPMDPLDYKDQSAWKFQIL
Chain of ETV1 (P50549 whole entry): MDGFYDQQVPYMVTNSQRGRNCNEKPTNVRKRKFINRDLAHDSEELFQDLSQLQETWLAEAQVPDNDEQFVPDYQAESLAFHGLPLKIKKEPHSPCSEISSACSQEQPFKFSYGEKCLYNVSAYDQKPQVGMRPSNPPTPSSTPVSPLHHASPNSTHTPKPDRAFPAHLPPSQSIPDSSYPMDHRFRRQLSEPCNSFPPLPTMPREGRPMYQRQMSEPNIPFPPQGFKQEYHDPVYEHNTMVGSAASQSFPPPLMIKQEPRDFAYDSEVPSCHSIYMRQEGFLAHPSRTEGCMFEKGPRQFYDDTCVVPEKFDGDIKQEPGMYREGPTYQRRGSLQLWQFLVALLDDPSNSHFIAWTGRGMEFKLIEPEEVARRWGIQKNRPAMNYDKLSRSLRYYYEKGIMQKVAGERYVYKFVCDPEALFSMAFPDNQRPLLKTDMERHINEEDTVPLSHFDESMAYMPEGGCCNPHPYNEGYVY
Chain of ETV5 (P41161 whole entry): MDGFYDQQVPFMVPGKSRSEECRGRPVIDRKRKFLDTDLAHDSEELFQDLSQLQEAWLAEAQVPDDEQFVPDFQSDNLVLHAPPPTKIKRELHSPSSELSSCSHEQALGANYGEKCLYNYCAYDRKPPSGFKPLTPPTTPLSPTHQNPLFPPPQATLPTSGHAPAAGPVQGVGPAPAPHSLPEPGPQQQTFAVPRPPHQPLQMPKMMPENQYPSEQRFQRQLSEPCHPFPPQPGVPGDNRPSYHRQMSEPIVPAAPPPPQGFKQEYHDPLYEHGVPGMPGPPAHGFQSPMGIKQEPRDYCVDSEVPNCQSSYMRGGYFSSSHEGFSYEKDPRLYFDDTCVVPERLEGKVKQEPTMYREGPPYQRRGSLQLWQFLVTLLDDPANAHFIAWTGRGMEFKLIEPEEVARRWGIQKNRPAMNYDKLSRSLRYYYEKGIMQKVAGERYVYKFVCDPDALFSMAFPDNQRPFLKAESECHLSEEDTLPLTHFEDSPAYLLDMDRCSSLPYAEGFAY
Chain of ELF4 (Q99607 whole entry): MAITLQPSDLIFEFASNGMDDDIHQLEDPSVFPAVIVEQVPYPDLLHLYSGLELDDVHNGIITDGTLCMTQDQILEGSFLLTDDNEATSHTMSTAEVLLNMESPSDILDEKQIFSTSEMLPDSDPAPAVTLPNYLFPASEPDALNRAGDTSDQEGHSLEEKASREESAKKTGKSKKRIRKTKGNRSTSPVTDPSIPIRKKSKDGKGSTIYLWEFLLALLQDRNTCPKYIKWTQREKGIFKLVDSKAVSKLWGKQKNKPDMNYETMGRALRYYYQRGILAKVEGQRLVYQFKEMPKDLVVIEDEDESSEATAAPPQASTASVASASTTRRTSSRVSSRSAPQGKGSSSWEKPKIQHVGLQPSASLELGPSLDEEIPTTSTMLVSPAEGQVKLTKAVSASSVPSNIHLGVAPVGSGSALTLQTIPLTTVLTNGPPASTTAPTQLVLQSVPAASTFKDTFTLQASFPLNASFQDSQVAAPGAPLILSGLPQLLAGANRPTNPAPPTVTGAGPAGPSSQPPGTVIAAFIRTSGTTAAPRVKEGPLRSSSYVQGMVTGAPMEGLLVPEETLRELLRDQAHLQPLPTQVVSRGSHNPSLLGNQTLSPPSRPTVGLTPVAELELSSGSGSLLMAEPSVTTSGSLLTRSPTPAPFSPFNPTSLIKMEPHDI
Chain of HSF1 (Q00613 whole entry): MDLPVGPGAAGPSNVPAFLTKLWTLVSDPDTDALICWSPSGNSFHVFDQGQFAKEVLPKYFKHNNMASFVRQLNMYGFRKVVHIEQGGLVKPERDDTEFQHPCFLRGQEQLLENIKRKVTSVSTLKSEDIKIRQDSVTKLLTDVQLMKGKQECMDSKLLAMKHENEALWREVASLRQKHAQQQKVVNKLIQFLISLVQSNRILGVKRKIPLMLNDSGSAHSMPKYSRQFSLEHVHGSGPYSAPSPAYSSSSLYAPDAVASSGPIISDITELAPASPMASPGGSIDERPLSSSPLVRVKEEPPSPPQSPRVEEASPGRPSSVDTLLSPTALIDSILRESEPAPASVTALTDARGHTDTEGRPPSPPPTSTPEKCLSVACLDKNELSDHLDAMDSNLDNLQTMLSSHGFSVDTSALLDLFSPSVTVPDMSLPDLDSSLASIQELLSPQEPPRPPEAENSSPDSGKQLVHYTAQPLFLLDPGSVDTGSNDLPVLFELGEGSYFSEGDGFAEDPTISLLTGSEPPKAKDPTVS

ACACTA
binding signal (FEV): 1.14 fold enrichment (6-mer frequency, TF over GST control) | binding signal (ETV5): 1.14 fold enrichment (6-mer frequency, TF over GST control) | binding signal (HSF1): 1.12 fold enrichment (6-mer frequency, TF over GST control) | binding signal (SPIC): 1.14 fold enrichment (6-mer frequency, TF over GST control) | binding signal (ELF4): 1.13 fold enrichment (6-mer frequency, TF over GST control) | binding signal (ELK4): 1.16 fold enrichment (6-mer frequency, TF over GST control) | binding signal (ETV2): 1.1 fold enrichment (6-mer frequency, TF over GST control) | binding signal (ELF3): 1.19 fold enrichment (6-mer frequency, TF over GST control) | binding signal (CRX): 1.11 fold enrichment (6-mer frequency, TF over GST control) | binding signal (ETV1): 1.03 fold enrichment (6-mer frequency, TF over GST control)
